Only some compounds are listed: those with a hit (about 4.3% of all), similar ones and a draw of the others.
MCF10A rereplic: inducers of DNA re-replication in MCF 10A breast cells. MCF 10A DNA re-replication, Hoechst nuclear intensity, 48 h. Potency, µM (top dose mostly 46.1 µM), for the others: at the highest dose activity, positive = re-replication, actives largely listed as activators. 350,000 compounds, 2.9% hits; further: potency means the concentration at half of the fitted maximal effect; % of control where 0% means no effect; nearly all actives have a fitted effect of over 50% in size
uPA generation: inhibitors of cell surface uPA generation. cell surface uPA generation assay, qHTS. Potency, µM (highest dose often 38.3 µM), for the others: at the top dose activity change, negative = inhibition, actives largely listed as inhibitors. 330,000 compounds, 0.31% hits. AID 540303; active means well fitted inhibition curve with a large enough effect; inconclusive means small, poorly fitted or top-dose-only effect; inactive means no such curve, though single readings can be large or run the other way; tested in mouse RAW 264.7 cells; further: potency means the concentration at half of the fitted maximal effect; on the % scale 0 is the no-effect control and ±100 the full control effect; nearly all actives have a fitted effect of over 55% in size
Giardia killer: Giardia lamblia killing. AID 540267. Giardia lamblia trophozoite viability. activity change, % at 7.66 µM, hits read low. 340,000 compounds, 0.15% hits; in the data active means activity change below about -80%; inconclusive means between about -30% and that limit;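 further: parasites exposed to compound for two days anaerobically before the ATP read; on the % scale 0 is the no-effect control and ±100 the full control effect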
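Giardia lamblia trophozoites (100 cells/well) were incubated with compounds for 48 h at 37 deg C under anaerobic conditions. Viability was read as ATP content by one-step luminescence after 15-30 min at room temperature.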
SW480 rerep: induces DNA re-replication in SW480 colon adenocarcinoma cells; AID 624297; Potency, µM (highest dose often 46.1 µM), inactives show top-dose re-replication activation, actives largely listed as activators; SW480 DNA re-replication, Hoechst DNA content imaging, 48 h; 340,000 compounds, 1.8% hits; further: potency means the concentration at half of the fitted maximal effect; % of control where 0% means no effect; nearly all actives have a fitted effect of over 55% in size
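250 cells/well; 23 nL cpd via pin tool; 48 hr, 37 C, 5% CO2; Hoechst 40 min; imager read of total nuclear intensity, ex 405/em 500-530 nm.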
Starred values were filed as active, the others as inactive; ? = inconclusive; . = not tested or not shown; [ ] = another dose, or the depositor's remark. Unless noted, the call rests on the fitted dose curve; in most records, active means well fitted activation curve with a large enough effect; inconclusive means small, poorly fitted or top-dose-only effect; inactive means no such curve, though single readings can be large or run the other way.

SMILES	MCF10A rereplic	uPA generation	Giardia killer	SW480 rerep
CC(C)C(C)NC(=O)COc1ccc(S(=O)(=O)N2CCOCC2)cc1Cl (configuration not stated)	0.58µM*	-11%	-12	?
COc1cccc2sc(N(CCCN(C)C)C(=O)c3ccc(S(=O)(=O)N4CCc5ccccc5C4)cc3)nc12	?	-9%	16	?
O=C(N/N=C/c1ccc(O)cc1)c1cc(-c2ccccc2)nc2ccccc12	?	?	-20	23%
OC(CNCc1ccccc1F)COc1cccc2ccccc12 (configuration not stated)	?	2%	6	21µM*
CC1=C(C(=O)O)CC(S(=O)(=O)O)C1(C)C (configuration not stated)	-4%	7%	13	-5%
CC(CC(=O)c1cccs1)CC(=O)c1cccs1	18µM*	-3%	-20	16µM*
C=CC[C@@H](CC(=O)N[C@@H](CO)Cc1ccccc1)C(=O)N[C@H](COC(=O)[C@@H](CC=C)CC(=O)OC(C)(C)C)Cc1c[nH]c2ccccc12	16µM*	?	-2	?
O=C(NCCc1ccc(F)cc1)c1coc(=O)c(Br)c1	4.1µM*	-22%	25	18%
C=CCOc1ccc(C2C(C#N)=C(N)N(Nc3ccccc3)C3=C2C(=O)CCC3)cc1OC (configuration not stated)	23µM*	-12%	5	?
Cc1cc(-c2cc(-c3ccccc3)on2)nc(NCC2CC2)n1	18µM*	-8%	5	1%
Cc1nn(C)c(C)c1C1Nc2ccccc2C(=O)N1O (configuration not stated)	8%	-4%	-14	-8%
O=C(NCc1ccc2c(c1)OCO2)c1ccccc1	-8%	3%	20	-1%
Cc1ccc(S(=O)(=O)N2CCN(c3nc(-c4ccc(CN5CCNCC5)s4)nc4ccccc34)CC2)cc1	.	.	25	.
CCN(c1ccccc1)S(=O)(=O)c1ccc(Oc2ccccc2)c(N)c1	?	2%	29	-4%
COc1cc2nc(N(CCCN(C)C)C(=O)c3ccc(S(=O)(=O)N4CCc5ccccc5C4)cc3)sc2cc1OC	9%	-9%	-11	?
O=C(O)CSc1cc(NS(=O)(=O)c2ccc(Cl)cc2)c2ccccc2c1O	23µM*	-5%	-19	?
O=C(c1cccn2c(=O)c3cc(Cl)ccc3nc12)N1CCN(Cc2ccc3c(c2)OCO3)CC1	10µM*	.	3	18µM*
Cc1sc2ncnc(N3CCN(Cc4ccccc4)CC3)c2c1-c1ccc(F)cc1	0%	-7%	-10	-1%
CCN1C[C@@H]2[C@@H]3C(=O)N(C)C(=O)[C@@H]3[C@](C)(C1=O)N2C(=O)c1ccc(Br)cc1	-2%	6%	-2	-7%
CCOC(=O)N1CCN(S(=O)(=O)c2ccc(C(=O)Nc3nc4ccc(F)cc4s3)cc2)CC1	16µM*	7%	13	7%
CNc1nc(-c2ccc3c(c2)CCN3C(=O)c2cccc(F)c2)cs1	26%	7.1µM*	-7	15µM*
Cc1nc2c(c3c1[nH]c1ccccc13)C(=O)CC(C)(C)C2	23µM*	7%	12	?
O=C(CN1CCN(C(C(=O)Nc2cc(C(F)(F)F)ccc2Cl)c2ccccc2)CC1)NC1CC1 (configuration not stated)	3%	0%	19	-9%
CC(=O)C1=C(C)NC(SCC(=O)c2ccc(Cl)cc2)=C(C#N)C1CC(C)C (configuration not stated)	?	2%	-2	6%
CN(C(=O)c1cccc(NC(=O)Cc2cccc([N+](=O)[O-])c2)c1)C1CCCC1	2%	19%	1	0%
SMILES	MCF10A rereplic	uPA generation	Giardia killer	SW480 rerep
COC(=O)NC(=C(Cl)Cl)S(=O)(=O)c1ccccc1	7.3µM*	-10%	8	?
Cc1cc(C2C(=O)NC(=O)C2=O)c(C)cc1Br (configuration not stated)	-5%	-2%	4	-7%
O=C(Nc1ccc2c(c1)OCO2)NC1(C(F)(F)F)Oc2ccccc2O1	?	-11%	7	-9%
O=C(c1ccc([N+](=O)[O-])o1)N1CCN(c2nc3ccc(F)cc3s2)CC1	?	-5%	-89*	?
Cc1ccc(S(=O)(=O)c2c(N)n(Cc3ccco3)c3nc4ccccc4nc23)cc1C	15µM*	2%	9	?
CN(C)c1ccc(/C=C/C(=O)c2cccc(Br)c2)cc1	16µM*	.	15	?
Cc1ccc(-c2nnc(SCC(=O)Nc3ccccc3F)o2)cc1	-3%	8.9µM*	-20	-6%
Cc1ccc(Nc2cc(Cl)nc(N)n2)c([N+](=O)[O-])c1	12%	-2%	-17	1%
CC(Oc1ccc(Cl)cc1Cl)C(=O)Nc1ccc2oc(-c3ccncc3)nc2c1 (configuration not stated)	9.2µM*	-2%	-16	?
O=[N+]([O-])c1cncn1CCN1CCOCC1	0%	3%	-91*	0%
CCCNC(=O)c1cc2c3ccccc3n(C)c2s1	0%	-4%	-15	5%
O=c1oc(/C=C/c2ccc([N+](=O)[O-])s2)nc2ccccc12	?	-8%	15	6%
CCC1(CC)SCCNC1=O	4%	5%	-3	15%
O=C(CSc1c2c(nc3cc(Cl)ccc13)CCCC2)NCCN1CCOCC1	?	-7%	-11	?
Cn1c(=O)c2[nH]c(CCCCCCCc3nc4ccccc4[nH]3)nc2n(C)c1=O	12%	-2%	20	16%
O=C(O)c1ccc(N=Cc2c(O)ccc3oc4c(c23)CCCC4)cc1	-3%	2%	-3	8%
CC(CN1CCCC1)OC(=O)C(c1ccccc1)c1ccccc1 (configuration not stated)	0.58µM*	11%	-16	?
O=C1CCCCC1Nc1ccc(Br)cc1 (configuration not stated)	-1%	-7%	-11	0%
Cc1ccc2nc(N3C(=O)C(O)=C(C(=O)c4cc5ccccc5o4)C3c3cccs3)sc2c1 (configuration not stated)	5.8µM*	-1%	-4	19%
COc1ccc(C2CC(c3ccccc3)Oc3c(C)ccc(C)c32)cc1 (configuration not stated)	.	.	7	.
Cc1ccc(OCc2cc(C(=O)N3CCN(C4CCCCC4)CC3)no2)cc1C	12µM*	-2%	-2	-9%
O=S1(=O)C2CC3C=CC2(CN1Cc1cccc(F)c1)O3 (configuration not stated)	.	.	5	.
COc1ccc(/C=N/NC(=O)c2cc(-c3cccnc3)nc3ccccc23)c(OC)c1	-2%	2%	-18	-3%
CCn1c2ccccc2c2cc(NC(=O)COc3ccccc3OC)ccc21	5.8µM*	-5%	-6	15µM*
CCCN1C(=O)/C(=C/c2ccc(N3CCOCC3)cc2)NC1=S	15%	-20%	0	2%

Screens as filed in PubChem.
